Assay results: PubChem BioAssay AID624335 (National Center for Advancing Translational Sciences (NCATS), 2012)
Calls of active or inactive are those of the source. Calls come from the whole dose curve; as a rule, active = well fitted curve in the direction sought with a large enough effect; inactive = flat fitted curve, though single readings scatter.

Assay: Quantitative high throughput screen for delayed death inhibitors of the malarial parasite plastid: Hit Validation with 3D7 at 96 hr using Flow Cytometry
Conditions: P. falciparum 3D7 in erythrocytes, SYBR/MitoTracker flow cytometry
Description: The goal of this screen is to discover new antimalarial compounds that act by inhibiting the development of the apicoplast organelle in the malarial parasite Plasmodium falciparum. Some antibiotics, such as azithromycin and tetracycline, are known to interfere with the apicoplast translational machinery, and have a potent antimalarial effect. […] We developed a cell-based quantitative high throughput screen that leverages this "delayed death" phenotype to enrich for compounds that target the apicoplast. To detect small molecules that cause the delayed death phenotype, erythrocytes infected with firefly luciferase-expressing parasites were incubated with compounds for either one or two generations, corresponding to 48 and 96 hours, respectively. Growth inhibition was detected by a decrease in luciferase activity. Compounds that inhibited parasite growth in the second generation at least five-fold more potently than in the first generation were defined as delayed death inducing. These compounds were selected for confirmatory screening using a flow cytometry based assay. This hit validation assay used the 3D7 cell line and measured at 96 hours. NIH Molecular Libraries Probe Production Network [MLPCN] NIH Chemical Genomics Center [NCGC] MLPCN Grant: R21 NS059500 Assay Provider: David Fidock and Eric Ekland, Columbia University
Test compounds were diluted in 20 microliters of complete media (RPMI 1640 with 0.5% w/v Albumax (GIBCO), 24 mM sodium bicarbonate (Sigma) and 10 ug/mL gentamycin (Gibco)) in clear 384-well plates (Greiner). All liquid handling was conducted using a Bio Tek Precision 2000 pipetting system. Twenty microliters of infected erythrocytes, 0.2% parasitemia (for 48 hour time points) or 0.1% parasitemia (for 96 hour time points) were added to the compound dilutions (1% hematocrit, final concentration; 40 microliters, total culture volume). The assay plates were incubated for 48 hours, or 96 hours, at 37 masculine C in a humidified chamber (Billups- Rothenberg, Del Mar, CA, USA), gassed with 5%CO2/5%O2/ 90%N2. After two generations (96hours), 5 microliters of culture were harvested and transferred to a second 384 well plate for fluorescent staining. Samples were stained with 30 microliters of 2 x SYBR Green I (Invitrogen) and 150nM MitoTracker Deep Red (Invitrogen) diluted in 0.9% NaCl, 0.2% dextrose (Baxter) supplemented with 2.5% Fetal Calf Serum (Gibco) (saline/FCS). Mature erythrocytes lack nuclei and mitochondria, therefore only parasitized erythrocytes retain the SYBR Green I and MitoTracker Deep Red. After 30 minutes at 37 masculine C, the stained cells were diluted in an additional 60 microliters of saline/FCS. The samples were harvested directly from the 384 well plate using a Hypercyt High Capacity Flow Platform (Intellicyt) paired with a C6 Flow Cytometer (Accuri). The flow cytometry files were analyzed using FlowJo software (FlowJo).

| Structure (SMILES) | Potency |
| --- | --- |
| CCCCN(CCCNC(=O)C1CCN(C(=O)c2cc3sccc3n2C)CC1)Cc1ccccc1 | 0.617 µM (active) |
| Cc1ccc(CN2CCC(n3nccc3NC(=O)c3ccccc3C)CC2)o1 | 20.7 µM (active) |
| COc1ccc(Nc2nnc(-c3ccc(C)cc3)c3ccccc23)cc1C(=O)N1CCCCC1 | 20 µM (active) |
| CCCCOc1ccc(N2C(N)=NC(N)=NC23CCCCC3)cc1 | 15.8 µM (active) |
| COc1ccc2cc3cc(C(=O)Nc4ccc5c(c4)OCO5)oc3nc2c1 | 11.9 µM (active) |
| Cc1sc2nc[nH]c(=O)c2c1-c1ccc(Cl)cc1 | 13.8 µM (active) |
| c1csc(CNc2ncnc3nc[nH]c23)c1 | 23.4 µM (active) |
| CCCc1c(CC)c(=N)c2ccccc2n1C | 0.198 µM (active) |
| CCN(CC)C(=O)COc1coc(CN2CCN(c3cccc(Cl)c3)CC2)cc1=O | 17.2 µM (active) |
| COc1ccc(CNC(=O)C2CCC(CNS(=O)(=O)c3cccc4cccnc34)CC2)cc1 (stereo not given) | 16.5 µM (active) |
| CCOc1ccc(S(=O)(=O)Nc2cc(S(=O)(=O)N(CC)CC)ccc2N2CCCC2)cc1 | 6.38 µM (active) |
| Cc1ccc(S(=O)(=O)Nc2ccc(C(=O)Nc3ccncc3)cc2)cc1 | 13.9 µM (active) |
| COc1ccc(NC(=S)N2CCC(Cc3ccccc3)CC2)cc1OC | 26.6 µM (active) |
| CC(C)C(=O)NCCSc1c[nH]c2ccccc12 | 16.6 µM (active) |
| CO[C@@H]1[C@@H](OC2OC(C)C(OC3CC(C)(O)C(OC(=O)CC(C)C)C(C)O3)C(N(C)C)C2O)[C@@H](CC=O)C[C@@H](C)C(=O)/C=C\C2O[C@H]2C[C@@H](C)OC(=O)C[C@H]1OC(C)=O (stereo not given in full) | 0.178 µM (active) |
| Cc1c(F)c(N2CCNC(C)C2)cc2c1c(=O)c(C(=O)O)cn2C1CC1 (stereo not given) | 0.651 µM (active) |
| O=C(CNC(=O)C1CCCCC1)OC(C(=O)c1ccccc1)c1ccccc1 (stereo not given) | 31.7 µM (active) |
| COc1cc(C(C)=O)ccc1OCC(O)CN1CCN(c2cc(C)cc(C)c2)CC1 (stereo not given) | 13.9 µM (active) |
| N#Cc1cccc(NC(=O)Cn2c3[n+](c4ccc(C(F)(F)F)cc42)CCCCC3)c1 | 0.96 µM (active) |
| COc1ccccc1N1CCN(CCC(=O)Nc2ccc(F)cc2)CC1 | 15.7 µM (active) |

| Structure (SMILES) | Potency |
| --- | --- |
| CCCc1cc(=O)oc2cc(OC(C)C(=O)NCc3ccccn3)c(Cl)cc12 (stereo not given) | 3.22 µM (active) |
| CCc1nc(SCC(=O)Nc2ccc(N(C)C)cc2)n[nH]1 | 23.9 µM (active) |
| COc1ccc2c(ccc[n+]2CC(=O)c2ccccc2)c1 | 2.22 µM (active) |
| CCOc1ccc(C(=O)Nc2ccc(N3CCN(C)CC3)cc2)cc1 | 16.5 µM (active) |
| COCCNC(=O)c1cccc(OC2CCN(Cc3cccc(SC)c3)CC2)c1 | 5.37 µM (active) |
| O=C(CSc1ccc(-c2cccnc2)nn1)Nc1ccccc1C(F)(F)F | 4.65 µM (active) |
| CCOc1ccc(NC(=O)C[n+]2ccc(N(C)C)cc2)cc1 | 0.135 µM (active) |
| CCCCN(CCCNC(=O)c1ccc(CS(=O)(=O)c2ccc(OC)cc2)o1)Cc1ccccc1 | 4.01 µM (active) |
| O=C(c1ccc([N+](=O)[O-])cc1)n1nc(-c2ccccc2)nc1NCc1ccc(F)cc1 | 19.3 µM (active) |
| Clc1ccc(-c2c[n+](Cc3ccc(Cl)cc3Cl)c3n2CCCCC3)cc1 | 0.366 µM (active) |
| CCOC(=O)c1ccc2c(c1)n(CC)c(/C=C/N(C)c1ccccc1)[n+]2CC | 0.209 µM (active) |
| O=C(Nc1ccccc1N1CCOCC1)c1cccc(S(=O)(=O)N2CCOCC2)c1 | 11 µM (active) |
| COc1cccc(CN2CCN(c3nc4nonc4nc3N3CCCCC3)CC2=O)c1 | 1 µM (active) |
| CN(C)S(=O)(=O)c1cc(NC(=O)C2=COCCO2)ccc1Cl | 15.9 µM (active) |
| CN(C)c1ccc(CN(C(=O)c2ccccc2Br)C2CCS(=O)(=O)C2)cc1 (stereo not given) | 18.2 µM (active) |
| CC(=O)NC[C@@H]1CN(c2ccc(N3CCOCC3)c(F)c2)C(=O)O1 | 22.2 µM (active) |
| Brc1cccc(OCCCCN2CCCCC2)c1 | 22.7 µM (active) |
| Cc1ccc(-n2c(-c3ccc(Cl)cc3)c[n+]3c2CCC3)cc1 | 0.15 µM (active) |
| COc1ccc(C(=O)N2CCN(S(=O)(=O)c3ccc(C)cc3C)CC2)cc1OC | 45.8 µM (active) |
| CC1=Nc2cc(C(=O)N3CCCC3)ccc2Sc2ccc(C)cc21 | 18 µM (active) |
